Bioassay records deposited in PubChem BioAssay by National Center for Advancing Translational Sciences (NCATS).
EPAC2 antagonist = antagonists of human EPAC2; Q8WZA2; EPAC2 GEF exchange of Rap1B-BODIPY-GDP, fluorescence; Potency, µM (highest dose often 114 µM), for the others: at the top dose activity, negative = inhibition, most hits filed as inhibitors; 360,000 compounds, 0.18% hits; AID 720708; further: on the % scale 0 is the no-effect control and ±100 the full control effect; nearly all actives have a fitted effect of over 45% in size
EPAC1 ag = activates human EPAC1 exchange factor | 360,000 compounds, 0.073% hits | EPAC1 agonist qHTS, biochemical assay; response scale: 100% = response to 6.5 mM cAMP | Potency, µM (doses to about 154 µM), for inactives: at the highest dose activation, most hits filed as activators | O95398; further: nearly all actives have a fitted effect of over 60% in size
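Fluorescent GDP-exchange assay: 100 nM EPAC1 with 250 nM Rap1B preloaded with BODIPY-GDP and 50 uM GDP; compounds tested as concentration series, 5 min at room temperature, then read every 5 min for 30 min (ex 480/em 540 nm); normalized to 6.5 mM cAMP.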
USP1-UAF1 inh = USP1/UAF1 (human) deubiquitinase inhibition; O94782; AID 743255; 390,000 compounds, 0.23% hits; recombinant USP1/UAF1, Ub-Rhodamine cleavage fluorescence; Potency, µM (titrated, usually from 57.1 µM), inactives show at the highest dose activity change, negative = inhibition, usual class: inhibitors; further: on the % scale 0 is the no-effect control and ±100 the full control effect; nearly all actives have a fitted effect of over 60% in size
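High-throughput fluorogenic screen: 1nM USP1/UAF1 complex, Ub-Rho substrate 150nM final, 50mM HEPES pH 7.8 with 0.5mM EDTA, 0.1 mg/ml BSA, 1mM TCEP and 0.01% Tween-20.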
12-LOX inh = ALOX12 (human) lipoxygenase inhibition. Potency, µM (titrated, usually from 108 µM), inactives show top-dose activity change, negative = inhibition, most hits filed as inhibitors. 580,000 compounds, 1.1% hits. purified 12hLO, xylenol orange hydroperoxide absorbance. P18054; further: on the % scale 0 is the no-effect control and ±100 the full control effect
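Purified human 12hLO at 150 nM in 25 mM Hepes, 0.01% Triton X-100, pH 7.0, preincubated 15 min at room temperature with compound. Reaction started with 40 uM arachidonic acid, 30 min at room temperature. Hydroperoxide measured by Fe-xylenol orange, 573/405 nm absorbance ratio.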
EPAC1 antag = antagonists of human EPAC1. EPAC1 GEF assay, Rap1b-BODIPY-GDP exchange fluorescence. 360,000 compounds, 0.14% hits. O95398. Potency, µM (titrated, usually from 115 µM), for the others: at the highest dose activity change, negative = inhibition, hits mostly inhibitors;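 further: plate controls were vehicle for no effect and positive control for full effect; nearly all actives have a fitted effect of over 50% in size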
EPAC2 agonist = activates human EPAC2 exchange factor | EPAC2 activation, biochemical qHTS; response scale: 100% = 6.5 mM cAMP response | Potency, µM (titrated, usually from 154 µM), for the others: top-dose activation, usual class: activators | 360,000 compounds, 0.079% hits; further: nearly all actives have a fitted effect of over 50% in size
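Fluorescence exchange assay: 100 nM EPAC2 with 250 nM RAP1B-BODIPY-GDP and 50 uM GDP; compounds tested as a concentration-titration series (qHTS). Loss of Rap1-bound BODIPY-GDP fluorescence read at 480/540 nm; data normalized to 6.5 mM cAMP.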
An asterisk follows results filed as active; ? = inconclusive; · = no result shown; ! = a repeat was not active; [ ] = remark or other dose. The list is not random: actives were taken first. Their share in the collection is about 1.3%. The call rests on the fitted dose curve; in most records, active means well fitted curve in the direction sought with a large enough effect; inconclusive means small, poorly fitted or top-dose-only effect, or another doubt; inactive means no such curve, though single readings can be large; an effect the other way counts as inactive or inconclusive. Potency means the concentration at half of the fitted maximal effect.

SMILES | EPAC2 antagonist | EPAC1 ag | USP1-UAF1 inh | 12-LOX inh | EPAC1 antag | EPAC2 agonist
O=C(O)C1CCC(c2ccc(I)cc2)CC1 (centres undefined) | · | · | · | 14% | · | ·
COc1cc(C(=O)NC(=S)NC(C)C)cc(OC)c1OC | 5% | -1% | -17% | 35µM* | -1% | -6%
COC(=O)c1sc(N2C(=O)C(O)=C(C(=O)c3ccc(C)o3)C2c2ccc(OC)c(OC)c2)nc1C (centres undefined) | -1% | 2% | -10% | · | 9% | -14%
O=C(NCCN1CCC(n2c(=O)[nH]c3ccccc32)CC1)c1ccccc1 | 16% | 18% | · | -57% | 11% | 6%
Cc1ccc(C(=O)CSC2=C(C#N)C(c3ccco3)CC(=O)N2)c(C)c1 (centres undefined) | 1% | 13% | -21% | 50µM* | -4% | 13%
CCCC(=O)OCc1ccccc1 | · | · | · | 4%[176 µM] | · | ·
CCCc1cc(=O)oc2c(C)c(OC(C)C(=O)NCc3ccncc3)ccc12 (centres undefined) | · | · | · | 3% | · | ·
O=C(Cc1cccc(C(F)(F)F)c1)NC1(c2ccccc2)CCC1 | · | · | · | 35µM* | · | ·
NC(=O)c1ccccc1NCC1CC1(Cl)Cl (centres undefined) | · | · | · | 65% | · | ·
O=C(NC(=S)Nc1ccc(S(=O)(=O)Nc2nccs2)cc1)c1ccccc1 | -6% | 3% | -3% | ? | -21% | 2%
COc1ccccc1C(NC(=O)CSc1c(Cl)cccc1Cl)c1nccn1C (centres undefined) | · | · | · | -16% | · | ·
CN(C)c1cc(Cl)c2nonc2c1N | -1% | 10% | 32µM* | 40µM* | 50µM* | 2%
Brc1ccccc1-c1nn2c(Cn3cnc4ccccc43)nnc2s1 | · | · | · | 11µM* | · | ·
Cc1sc2nc(C3CC3)nc(N3CCN(C(=O)c4ccc(F)cc4)CC3)c2c1C | -3% | 8% | -15% | 1% | -15% | 10%
CC(=O)c1ccc(C(=O)NC2CCc3ccccc32)s1 (centres undefined) | · | · | · | -1% | · | ·
COc1ccc(N/C=C2\CCc3ccccc3C2=O)cc1 | 0% | ? | ? | ? | -20% | 100µM*
CCNc1c(NC(=O)NCc2ccccc2)c(=O)oc2ccccc12 | · | · | · | -13% | · | ·
Cc1ccc(NS(=O)(=O)c2cc(Br)cnc2N)c(Cl)c1 | -26% | -8% | -22% | ? | -7% | -4%
Cc1ccc(S(=O)(=O)NC(=O)NN2CC3CCCC3C2)cc1 (centres undefined) | 20% | -1% | -14% | 3.1µM*! | -3% | -4%
CCOC(=O)C1=C(c2ccccc2)N=c2s/c(=C\c3cc(OC)c(OC)c(OC)c3)c(=O)n2C1c1cccs1 (centres undefined) | -7% | 10% | 22µM* | 22% | -3% | 14%
COc1ccc(NC(=O)c2cc(C)no2)cc1 | -2% | 1% | -22% | 13µM* | 13% | -2%
CSCCC(NC(=O)c1ccc(Cl)cc1)C(=O)OCC(C)=O (centres undefined) | 3% | -11% | -20% | -1% | -10% | 3%
Cc1[nH]n(-c2ccc(Br)cc2)c(=O)c1/C=N/NC(=O)c1ccccc1 | 0% | 6% | -24% | 0% | -10% | -4%
C=CC[N+]12CCCCC1[C@H](CO)CCC2 (some centres undefined) | · | · | · | -20% | · | ·
O=C(Nc1cccc(F)c1)c1nnc(CSCC(=O)N2CCN(c3ccccc3)CC2)s1 | · | · | · | -9% | · | ·
O=C(Cc1ccc(N(Cc2ccc(F)cc2)C(=O)c2ccco2)cc1)NCc1ccc(F)cc1 | · | · | · | 32µM* | · | ·
N#Cc1ccccc1OCC(=O)c1ccc2ccccc2c1 | · | · | · | 19% | · | ·
CCOC(=O)C(C)Sc1ncnc2c1nnn2-c1ccc(F)cc1 (centres undefined) | 20µM* | -6% | -10% | 37% | -15% | -2%
CCc1cc(C(=O)NNC(=S)NC(=O)c2ccccc2)cs1 | · | · | · | 40µM* | · | ·
